Cycloheximide cs – counter-screen for Shiga toxin inhibitors: cycloheximide protein synthesis inhibition; cell reporter, cycloheximide protein synthesis inhibition counterscreen; max response, %; hit rate 12% among 300,000; in the data active means max response mostly above about 13%, no sharp cut-off; inactive means mostly below about 14%; further: read at 38.3 µM for the half of the compounds with a filed dose; 0% is about no effect
NS1 inh – inhibitors of influenza NS1 protein function; hit rate 0.4% among 270,000; Potency, µM (series often up to 46.1 µM), inactives show at the highest dose activity, positive = more growth; calls by dose curve; further: potency means the concentration at half of the fitted maximal effect; actives are rising curves; nearly all actives have a fitted effect of over 50% in size
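Recovery from NS1-induced slow growth read by OD600 in budding yeast switched to galactose assay medium (pH 6.0, -URA) at 1:100 dilution. Compound 23 nl per well; the matching strain lacking NS1 serves as control.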
Giardia FBPA inh – blocks Giardia fructose-bisphosphate aldolase activity; hit rate 0.71% among 290,000; Potency, µM (titrated, usually from 59.6 µM), for inactives: top-dose activity, negative = inhibition, actives largely listed as inhibitors; purified Giardia FBPA; A8B2U2; further: potency means the concentration at half of the fitted maximal effect; on the % scale 0 is the no-effect control and ±100 the full control effect; nearly all actives have a fitted effect of over 55% in size
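40 nM FBPA preincubated 10 min at RT with compound (up to 57.5 uM final), then substrate plus GAPDH/TPI/NAD/arsenate coupling and diaphorase/resazurin added. Fluorescence read after 20 min at RT, 525/598 nm.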
LmPK inhibitor – blocks Leishmania mexicana pyruvate kinase activity; Q27686; purified LmPK, Kinase-Glo ATP luminescence, 1 h; Potency, µM (titrated, usually from 57.5 µM), for the others: top-dose activity change, negative = inhibition, actives largely listed as inhibitors; hit rate 0.37% among 290,000; AID 1721; further: potency means the concentration at half of the fitted maximal effect; on the % scale 0 is the no-effect control and ±100 the full control effect
Target sequence (Q27686 whole entry, looked up): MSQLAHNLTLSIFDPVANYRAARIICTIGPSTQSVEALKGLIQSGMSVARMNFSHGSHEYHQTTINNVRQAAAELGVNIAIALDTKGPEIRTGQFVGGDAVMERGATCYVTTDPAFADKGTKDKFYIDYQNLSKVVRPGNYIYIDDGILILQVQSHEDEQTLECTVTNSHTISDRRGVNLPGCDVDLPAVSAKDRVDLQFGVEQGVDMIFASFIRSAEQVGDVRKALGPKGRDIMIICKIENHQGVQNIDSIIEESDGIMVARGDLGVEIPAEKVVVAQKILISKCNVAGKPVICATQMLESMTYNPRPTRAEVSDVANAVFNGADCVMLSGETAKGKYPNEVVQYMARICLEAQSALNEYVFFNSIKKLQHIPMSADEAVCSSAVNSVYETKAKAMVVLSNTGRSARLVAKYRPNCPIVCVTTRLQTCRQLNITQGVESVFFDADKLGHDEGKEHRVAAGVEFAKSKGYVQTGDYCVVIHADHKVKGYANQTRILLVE
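In 50 mM imidazole pH 7.2 with 7 mM MgCl2, LmPK (0.1 nM) turned over PEP (0.5 mM) and ADP (0.1 mM) for 1 h at room temperature. Luciferase read-out of ATP.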
Shiga toxin inh – blocks Shiga toxin action in Vero cells. Vero cells, Shiga toxin protein synthesis inhibition reporter. inhibition, % at 38.7 µM. hit rate 9.2% among 290,000. AID 2315; in the data active means inhibition mostly above about 28%, no sharp cut-off; inactive means mostly below about 43%; further: 0% is about no effect
Starred values were filed as active, the others as inactive; ? = inconclusive; nt = no result given; + = active, no number. Most compounds without a hit are left out; they make up all but 14% or so of the library. Unless noted, the call rests on the fitted dose curve; in most records, active means well fitted curve in the direction sought with a large enough effect; inconclusive means small, poorly fitted or top-dose-only effect, or another doubt; inactive means no such curve, though single readings can be large; an effect the other way counts as inactive or inconclusive.

SMILES | Cycloheximide cs | NS1 inh | Giardia FBPA inh | LmPK inhibitor | Shiga toxin inh
N#Cc1nc(COc2ccccc2Cl)oc1NCc1ccc(F)cc1 | 9 | -7% | 1% | 2% | 12
Cc1ccc2oc(C(=O)N(Cc3ccc(N(C)C)cc3)C3CCS(=O)(=O)C3)c(C)c2c1 (centres undefined) | 16* | -15% | nt | -2% | 16
COc1ccc(OCC(=O)Nc2cccc(-c3nc4ccccc4[nH]3)c2)cc1 | 14* | -38% | 2% | -23% | 20
CCOC(=O)CC1C(=O)NC2CCCCC2N1C(=O)Nc1ccc(Cl)cc1 (centres undefined) | 28* | -39% | 1% | -10% | 20
COC(=O)c1cc(NC(=O)c2cccc(Cl)c2)c(=O)oc1/C=C/Nc1cc(C)cc(C)c1 | 16 | nt | -2% | 8% | 57*
COc1ccc(CNc2nc(-c3cccc(NS(C)(=O)=O)c3)nc3ccccc23)c(OC)c1 | nt | nt | -5% | nt | nt
CC(C)C(C(=O)NC1CCCC1)N(CC1CCCO1)C(=O)CNS(=O)(=O)c1ccc(F)cc1 (centres undefined) | -7 | 1% | nt | -5% | -3
Cc1nc2c(c(=O)[nH]1)CSCC2 | 5 | nt | 5% | nt | -5
COc1ccc(CN(C(=O)c2cc(=O)c3ccccc3o2)C2CCS(=O)(=O)C2)cc1 (centres undefined) | -1 | -4% | 10% | -1% | -3
O=C(CSc1nnc(-c2ccncc2)o1)Nc1ccccc1Cl | 10 | -7% | 1% | -7% | 4
C/C(=N\Nc1nc(C)cc(C)n1)c1ccc(C)o1 | 21* | 3% | -27% | 1% | 29
CCOC(=O)[C@@H]1[C@H]2COc3ccccc3[C@@H]2N2C(=O)N(c3ccccc3)C(=O)[C@]12C | -2 | 4% | -5% | -4% | -3
Nc1nonc1C(=O)N/N=C/c1cccc([N+](=O)[O-])c1 | 27* | -11% | -1% | -6% | +
O=C(/C=C/c1ccccc1)Nc1ccc(Br)cn1 | 31* | -7% | 5% | 1% | +
O=C(CSc1cccc[n+]1[O-])c1cc(Cl)ccc1Cl | 28* | nt | ? | 0% | 78*
Cc1ccccc1-c1nc(CS(=O)(=O)CC(=O)NCc2ccco2)c(C)o1 | 12 | 0% | -2% | 0% | -4
O=[N+]([O-])c1ccccc1OC/C(=N\O)c1ccccc1 | 15* | -4% | 3% | 7% | 41*
COc1ccc(-c2cc(C(F)F)n3ncc(C(=O)Nc4cc(C)on4)c3n2)cc1 | 28* | 1% | -3% | 3% | 15
Cc1ccc(C(=O)NCCc2nnc3ccc(SCC(=O)N4CCCCC4)nn23)cc1 | 16 | 3% | nt | -4% | 17
CCC(=O)c1ccc(OCc2ccc(C(=O)OC)cc2)cc1 | 113* | 12% | 6% | 3% | 100*
Cc1ccc(NC(=O)C(=O)c2c[nH]c3ccccc23)cc1 | 33* | -8% | 8% | -3% | 47*
N/C(=N\OC(=O)c1cc([N+](=O)[O-])ccc1Cl)c1cccnc1 | -2 | -3% | -7% | -2% | 21
Cc1[nH]n(C(N)=S)c(=O)c1N=Nc1ccc([N+](=O)[O-])cc1Cl | 14* | -1% | 17% | -27% | 15
O=[N+]([O-])c1ccc(/C=N/NC(=S)Nc2ccccc2)o1 | 23* | -9% | -15% | 3% | 48*
CC(C)(C)c1cc(C(=O)NNC(=O)Nc2ccccc2)n(Cc2ccccc2)n1 | 0 | 0% | 2% | 5% | -2
SMILES | Cycloheximide cs | NS1 inh | Giardia FBPA inh | LmPK inhibitor | Shiga toxin inh
O=C(CCc1ccccc1)N/N=C/c1cccc([N+](=O)[O-])c1 | 10 | -1% | -27% | 8% | 22
CN1CCN(C(=O)CCc2nnc3ccc(N4CCC5(CC4)OCCO5)nn23)CC1 | 12 | 2% | nt | 0% | 13
CCn1c(SCC(=O)NCCc2ccccc2)nnc1-c1cccs1 | -1 | -5% | 1% | -2% | 11
C=CCc1c(C)nc(SC)nc1Nc1ccc(C(=O)O)cc1 | -4 | -2% | 13% | 0% | 2
COc1cc(-c2nc(-c3ccc(C)nc3OC)no2)cc(OC)c1OC | -2 | -3% | 0% | 8% | -14
S=C1NNC2(NN1)C1CC3CC(C1)CC2C3 | 32* | -6% | -12% | 5% | 45*
CCCn1nnc(NC(=O)c2ccc(-c3ccccc3)cc2)n1 | 21* | -31% | 0% | -6% | 100*
O=C(Nc1ccc2c(c1)OCCO2)c1ccc(Br)o1 | 42* | -70% | -24% | ? | 91*
Nc1ccccc1NC(=O)NC(=O)c1ccccc1 | 41* | -18% | 6% | 2% | nt
COc1cccc(C(=O)NNC(=O)CCc2ccccc2)c1 | -4 | nt | 1% | 0% | 23
